For the experiment, the target named is T1, ETS1 (UniProt P14921).
T1 sequence: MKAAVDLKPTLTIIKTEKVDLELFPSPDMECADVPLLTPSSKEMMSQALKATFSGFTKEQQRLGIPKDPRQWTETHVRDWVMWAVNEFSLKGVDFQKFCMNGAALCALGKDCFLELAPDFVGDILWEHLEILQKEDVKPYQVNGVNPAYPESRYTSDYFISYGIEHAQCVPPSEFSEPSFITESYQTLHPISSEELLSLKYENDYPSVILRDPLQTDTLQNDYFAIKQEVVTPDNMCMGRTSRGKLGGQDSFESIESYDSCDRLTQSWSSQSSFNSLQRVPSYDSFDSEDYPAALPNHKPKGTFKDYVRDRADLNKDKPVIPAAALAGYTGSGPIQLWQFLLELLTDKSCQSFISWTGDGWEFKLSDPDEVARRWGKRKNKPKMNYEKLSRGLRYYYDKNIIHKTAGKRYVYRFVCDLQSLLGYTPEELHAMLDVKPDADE
In words: TF binding intensity (PBM fluorescence), negative control probe (arbitrary fluorescence units); higher = stronger binding. The procedure: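 gcPBM negative-control 36-bp genomic probes lacking TF binding sites. Each was incubated with recombinant human ETS1 or RUNX1 alone and detected by antibody fluorescence. Values are medians over replicate spots (4 spots for the ETS1-RUNX1 arrays, 3 for the ETS1-ETS1 array). The probes sit in constant array flanks that are not printed.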
The sequence “CAACCTAACTATAATGCAAATAGGGATTCTTTTTCT (protein concentration 10 nM)” displayed a TF binding intensity of 88.5.

Turning to “GCTTTTTTTTTCTGTTGTGGGAGAAAGATGAGAGTC (protein concentration 1 nM)”, the TF binding intensity was determined as 535. Then “TCCTTTTGCTATACAGACCCCAGAACTCCTGAATGG (protein concentration 10 nM)”, with 119. As to “TTTTTAAATTCGGTTTTGTGTTTTATCTTCAATTTC (protein concentration 10 nM)”, the TF binding intensity is 105. Then “ATGTTTTCGGTTCTTAGGACCCAGGTGCTCACCACA (protein concentration 10 nM)”, with 106. The figure for “CGGACTGGGAGTTTGACCGCGTTGACGACGGCTCGC (protein concentration 1 nM)” is 446; for “CCAGCCAACCCAAAGACCACACCCCACCACCTCCTC (protein concentration 1 nM)” it is 491. The figure for “GTTGGGCCCCCTGGGCCTTGTTCTCGGGATCCAGGG (protein concentration 10 nM)” is 111; for “CTTGGTGTGTCTGAAGAAAGATCAGAAGGCTGGCAT (protein concentration 10 nM)” it is 123; for “TCCTCAAAATTAAGGTGCGGTGCCAGGCGCAGTGGC (protein concentration 1 nM)” it is 374. Consider “CCAGCAGCAGTTGTGAATTGGGTAATTTAATGAAAA (protein concentration 10 nM)”, for which the TF binding intensity worked out at 116. The figure for “GGGGAAAATGAGCACAGGTGTGAAGCAGATCACAGG (protein concentration 10 nM)” is 170; for “CTTCAAAGGCCCCGCATTAGCTGGGGTCGATCCAGA (protein concentration 10 nM)” it is 154; for “GAGCAGGAGAAAATGTGTCTGAGAAAGAGCTAGGAG (protein concentration 10 nM)” it is 128. Then “TTCTTTGACTCACTATGCGGGTTGGTACATCTGGGG (protein concentration 1 nM)”, with 476; and “AAGTATTGTAGTTGTTGTGGTAAAAACAGATAGATA (protein concentration 1 nM)”, with 529. Regarding “TAGGGAATGGTGAGCTGTGGTTTGTGGCTTCATGGA (protein concentration 1 nM)”, the TF binding intensity came out at 443.

Turning to “AACTTGTCCCTGGAATGTGGTTGAAACAGACTTAGG (protein concentration 1 nM)”, the TF binding intensity was determined as 448.

Regarding “TGACCATTTGAGGTTTGTGGTTATGCATATAAAATG (protein concentration 1 nM)”, the TF binding intensity was 577. The figure for “CAAAATGCTTAAAAGGTAACTTGACTCTTTGTTTGG (protein concentration 10 nM)” is 123; for “GAACTAACGAGGTCACTGAGAAATTACAAAGTGTGA (protein concentration 10 nM)” it is 107; for “GTCTTGTTACTGGAGTGTGATAGCACCTAATAATAT (protein concentration 10 nM)” it is 150. For the sequence “AAAAAAATAGCTTTAACCACAAAAACTCCTTGAAAA (protein concentration 1 nM)”, the TF binding intensity was found to be 514. “GCCCATCATTGGAGTCCCTTGGGGGTATCTGGAGCA (protein concentration 10 nM)” displayed a TF binding intensity of 161. Then “GAAATCACGGGACCCCGAGCGGTTGGAGATCTGCCA (protein concentration 10 nM)”, with 91.7; and “CCCTGAGGTCTATCTTGCTGCAAATTGAATGCCTGC (protein concentration 10 nM)”, with 120. The figure for “AAATTCTGTAACCAGTGCTCTTGAGCTGCTTGCTGG (protein concentration 10 nM)” is 102; for “CTACACATTTTAAAGAAAGAGACCACAGTTCTTTAT (protein concentration 10 nM)” it is 122; for “TCAGCAGCTCGTGCTGCTTGAAGTGCTGGGGGCGAG (protein concentration 10 nM)” it is 153. The figure for “GCCCTCTGCGGGGCAACAGCACGAGGCATTACCCCT (protein concentration 10 nM)” is 107; for “GAAATGGAGCAGAAAACCTGGAACCCAGCTGGGAAG (protein concentration 10 nM)” it is 117; for “TAGAAACCGTGTTTTAAATTTAACACTGGTAAGATG (protein concentration 10 nM)” it is 113. In the case of “CAGGCTGTGGTTTCCATCATGAACACGTGATCCAGC (protein concentration 10 nM)”, the TF binding intensity worked out at 127. The figure for “ATTTGGGTTCCAGCCCGCTAGCCTGCCTTTTCTCAT (protein concentration 10 nM)” is 92.9.
